# Compound activity (PubChem BioAssay)
# ATXN2 expr inh = reduces ATXN2 reporter expression in HEK-293 cells; HEK-293 ATXN2-luciferase reporter, luminescence, 24 h; AID 1745845; Potency, µM (series often up to 57 µM), for inactives: top-dose activity change, negative = inhibition, most hits filed as inhibitors; 0.72% of 360,000 active; also: potency is read from the fitted curve at half-maximal effect; % is scaled to controls: 0 for no effect and ±100 for the full control effect; nearly all actives have a fitted effect of over 55% in size
#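 ATXN2-luciferase reporter cells (luciferase flanked by upstream and downstream ATXN2 gene portions) were treated 24 h at 37 °C with compounds at up to 57 uM. SteadyGlo luminescence gave expression; GF-AFC fluorescence gave viability.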
# IL-1B inflam inh = inflammasome signaling inhibition, IL-1 beta readout | THP-1 LPS/ATP IL-1B secretion, AlphaLISA, 16 h; active compounds read low | activity change, % at 57.5 µM | 4.7% of 360,000 active | AID 743279; in the data active = activity change below about -50%; inconclusive = mostly about -30% to -49%; also: % is scaled to controls: 0 for no effect and ±100 for the full control effect
#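 Secreted IL-1B measured by AlphaLISA bead assay after 16 h compound exposure of THP-1 cells; compounds (final up to 57.5 uM) added 1 h before LPS (250 ng/mL) and ATP (1.25 mM) stimulation; lower signal means less secretion.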
# MCF10A rereplic = induces DNA re-replication in MCF 10a normal breast cells; MCF 10A DNA re-replication, Hoechst nuclear intensity, 48 h; Potency, µM (top dose mostly 46.1 µM), without a hit: at the top dose activity, positive = re-replication, actives largely listed as activators; 2.9% of 350,000 active; AID 624296; also: potency is read from the fitted curve at half-maximal effect; % of control where 0% means no effect; nearly all actives have a fitted effect of over 50% in size
# ATXN viability = viability counter-screen for ATXN expression inhibitors; Potency, µM (highest dose often 56.7 µM), hits mostly cytotoxic; 0.49% of 400,000 active; AID 651635; S2 cells (HEK-293 line with an ATXN2-luciferase reporter) viability, CellTiter-Fluor protease fluorescence, 24 h; also: potency is read from the fitted curve at half-maximal effect; nearly all actives have a fitted effect of over 40% in size
# PINK1 expr mod = modulators of PINK1 expression; 0.2% of 410,000 active; Potency, µM (highest dose often 76.6 µM), for inactives: at the top dose activation (PINK1 increase), hits mostly activators; PINK1 immunofluorescence, high-content cytometry, 24 h; AID 624263; active = well fitted activation curve with a large enough effect; inconclusive = small, poorly fitted or top-dose-only effect; cell line not stated here; also: potency is read from the fitted curve at half-maximal effect; % of control where 0% means no effect; nearly all actives have a fitted effect of over 65% in size
#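 Cells are seeded, rested 12 hours, then given compound at five concentrations or DMSO for 24 hours. After fixation, blocking and antibody staining, PINK1 amount and mitochondrial localization are scored; CCCP serves as control.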
# SW480 rerep = DNA re-replication induction in SW480 cells; SW480 DNA re-replication, Hoechst DNA content imaging, 48 h; Potency, µM (highest dose often 46.1 µM), without a hit: top-dose re-replication activation, actives largely listed as activators; 1.8% of 340,000 active; also: potency is read from the fitted curve at half-maximal effect; % of control where 0% means no effect; nearly all actives have a fitted effect of over 55% in size
#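 Hoechst fluorescence of nuclei (405 nm excitation, 500-530 nm emission) measured by plate-scanning imager after 48 hr compound exposure at 37 C; re-replication scored as increased number of nuclei with elevated intensity.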
# Starred values were filed as active, the others as inactive; i = inactive; ? = inconclusive; nt = no result given; [ ] = remark or other dose. Only some compounds are listed: those with a hit (about 7.1% of all), similar ones and a draw of the others. Unless noted, calls follow the shape of the dose curve; as a rule, active = well fitted curve in the direction sought with a large enough effect; inconclusive = small, poorly fitted or top-dose-only effect, or another doubt; inactive = no such curve, though single readings can be large; an effect the other way counts as inactive or inconclusive.
SMILES,ATXN2 expr inh,IL-1B inflam inh,MCF10A rereplic,ATXN viability,PINK1 expr mod,SW480 rerep
Cc1ccc(S(=O)(=O)N2CCN(c3nc(-c4cccs4)nc4cccnc34)CC2)cc1,nt,nt,nt,nt,-1%,nt
CCn1c(=O)c2c(nc3n2CCN3c2ccc(OC)cc2)n(C)c1=O,-11%,nt,nt,i,-1%,nt
Cc1ccc(OCCNC(=O)C(=O)NCc2ccco2)cc1,-36%,0,1.6µM*,i,0%,10µM*
C=CCS(=O)(=O)c1nc2ccccc2s1,?,-115*,7.3µM*,nt,-3%,?
Cc1ccc(Cl)cc1N1CCN(C(=O)CCCCCn2c(=O)[nH]c3ccccc3c2=O)CC1,nt,nt,nt,nt,-1%,nt
FC(F)(F)c1ccc(/C=N/n2c(C3CCCCC3)n[nH]c2=S)cc1,nt,-10,23µM*,?,4%,-8%
O=C(N/N=C/c1ccccc1F)c1csc2c1CCCC2,85%,-11,?,i,-1%,-1%
Cc1nc2c(sc(=S)n2Cc2ccco2)c(=O)n1CC(=O)Nc1cc(F)ccc1F,nt,6,23µM*,?,3%,-5%
O=C(c1cccc(Cl)c1)N1CCCC(Cn2cc(C(=O)N3CCCC3)nn2)C1 (centres undefined),nt,nt,nt,i,-1%,nt
Cc1c(C(=O)Nc2ccc(Cl)cc2)c2ccccn2c1C(=O)c1ccccc1,5%,17,26µM*,?,6%,?
CC(=O)c1cccc(NC(=O)c2cccc(NC(=O)c3ccco3)c2)c1,-8%,26,12%,i,11%,-35%
Cc1ccc2cc(CN(CCCO)S(=O)(=O)c3cccc4nsnc34)c(=O)[nH]c2c1C,-5%,31,19%,i,?,-4%
O=C(N/N=C/c1cccc(O)c1)c1ccccc1O,6%,-15,0%,i,0%,3%
c1ccc(-c2nc(-n3ccnc3)nc(-n3ccnc3)n2)cc1,nt,-84*,?,nt,nt,8%
COCCn1c(=N)c(C(=O)NCCc2ccccc2)cc2c(=O)n3cccc(C)c3nc21,-2%,18,?,i,1%,1.8µM*
Nc1ncnc2c1nc(Cl)n2[C@@H]1O[C@H](CO)[C@@H](O)[C@@H]1O,?,nt,nt,nt,0%,nt
CS(=O)(=O)N1CCCc2cc(C(=O)Nc3cccc(C(F)(F)F)c3)ccc21,nt,nt,nt,nt,0%,nt
COC(=O)c1c(NC(=O)c2ccco2)sc(C)c1C,5%,10,?,i,0%,?
c1cnc2c(OCc3cn4cccnc4n3)cccc2c1,17%,-16,12µM*,i,1%,-2%
CCOP(=O)(OCC)c1nc(-c2ccccc2Cl)oc1N1CCOCC1,11%,6,?,i,?,-18%
CCN(Cc1ccccc1)S(=O)(=O)c1ccc(-c2coc(C)n2)cc1,-11%,nt,nt,i,-4%,nt
CCOc1ccc(NC(=O)N2CCC(n3nnc4cc(C)ccc43)CC2)cc1,-3%,-15,15%,i,0%,15µM*
Cc1cc(C)cc(NC(=O)C2CCN(S(=O)(=O)c3cccc(-c4noc(C)n4)c3)CC2)c1,-22%,nt,nt,i,0%,nt
CN(C(=O)CO)c1c(I)c(C(=O)NCC(O)CO)c(I)c(C(=O)NCC(O)CO)c1I (centres undefined),nt,nt,nt,i,nt,nt
Cc1nc(-c2ccc(S(=O)(=O)N3CCN(c4cc(Cl)ccc4C)CC3)cc2)co1,1%,nt,nt,i,-5%,nt
SMILES,ATXN2 expr inh,IL-1B inflam inh,MCF10A rereplic,ATXN viability,PINK1 expr mod,SW480 rerep
COc1ccc(C(=O)NCC2Cc3cc(F)cc(-c4cncnc4)c3O2)cc1 (centres undefined),nt,nt,nt,?,0%,nt
CCOc1ccccc1C(=O)Nc1cccc(-c2ccc(N3CCOCC3)nn2)c1,33%,-62*,26%,i,-2%,1%
CC(O)CN(C)CC/C=C1/c2ccccc2CSc2ccccc21 (centres undefined),-6%,-19,-1%,i,0%,-4%
CCOC(=O)Nc1ccc2c(c1)N(C(=O)CCN1CCOCC1)c1ccccc1S2=O (centres undefined),0%,-63*,10µM*,?,1%,5.8µM*
O=C(NC1CCNCC1)C1CCCCC1,0%,16,-10%,i,0%,-6%
COc1ccc(NC(=O)CSc2nc(-c3cccs3)cc(C(F)(F)F)n2)cc1OC,-23%,nt,nt,i,-1%,nt
CCSc1ncc(Cl)c(C(=O)Nc2ccc(S(=O)(=O)N3CCCCC3)cc2)n1,-28%,nt,nt,i,2%,nt
COc1ccc(C(C)N(C)Cc2nc(N3CCN(C(=O)c4ccco4)CC3)c3ccccc3n2)cc1 (centres undefined),nt,nt,nt,?,2%,nt
Cc1cc(SCC(=O)N/N=C/c2ccc(O)cc2O)nc2ccccc12,13µM*,118,18%,i,2%,12µM*
COC1=C(Nc2ccc(C)cc2)C(=O)c2ccccc2C1=O,5%,-77*,?,?,2%,?
COc1ccc(Nc2ccc(OC)cc2)cc1,14%,-52*,3%,i,1%,20%
CN(C)c1ccc(/C=C/c2c(F)cnc3ccccc23)cc1,nt,nt,nt,nt,7%,nt
Cc1ccc(C)n1-c1nnc(N2CCCC(C(=O)NCc3ccc(Cl)cc3)C2)s1 (centres undefined),nt,nt,nt,nt,1%,nt
Cc1c(CCOC(=O)C23CC4(C)CC(C)(CC(C)(C4)C2)C3)sc[n+]1CC(=O)c1ccccc1,-20%,-192*,?,i,14%,-21%
Cc1ccc(NS(=O)(=O)c2ccc(-c3cc(C)no3)cc2)c(C)c1,nt,nt,nt,nt,10%,nt
COCC(=O)Nc1cc(C(=O)N2CCOc3ccccc3C2)cc2nc(-c3cccnc3)n(C)c12,nt,nt,nt,?,-1%,nt
Cc1cccc(OCCCOc2cccc3cccnc23)c1C,-5%,-7,23µM*,i,4%,?
Cc1ccc(-n2ncc3c(N4CCN(Cc5ccccc5)CC4)ncnc32)cc1,14%,nt,nt,i,3%,nt
Cc1cccc2cc(C#N)c(NCCNS(=O)(=O)c3ccccc3)nc12,-6%,30,21µM*,nt,1%,?
CCOC(=O)C1=C(C(=O)OCC)N(CC)CCC1=O,-7%,10,?,i,0%,?
O=C(CCl)N=c1sccn1Cc1ccccc1Cl,?,-100*,?,nt,-2%,?
